Laboratory results taken from ChEMBL document CHEMBL1961873, “Compounds: GSK PKIS; Assays: Nanosyn kinase panel” (2012).
Where “and” joins values, the source holds several entries; their conditions need not be identical. Equal values may be shown once.

The compounds below were run against Phosphatidylinositol 4-kinase beta (Homo sapiens) (UniProt Q9UBF8). Conditions: at 1 µM.
Phosphatidylinositol 4-kinase beta (Homo sapiens), sequence (Q9UBF8 2-816 limits assumed): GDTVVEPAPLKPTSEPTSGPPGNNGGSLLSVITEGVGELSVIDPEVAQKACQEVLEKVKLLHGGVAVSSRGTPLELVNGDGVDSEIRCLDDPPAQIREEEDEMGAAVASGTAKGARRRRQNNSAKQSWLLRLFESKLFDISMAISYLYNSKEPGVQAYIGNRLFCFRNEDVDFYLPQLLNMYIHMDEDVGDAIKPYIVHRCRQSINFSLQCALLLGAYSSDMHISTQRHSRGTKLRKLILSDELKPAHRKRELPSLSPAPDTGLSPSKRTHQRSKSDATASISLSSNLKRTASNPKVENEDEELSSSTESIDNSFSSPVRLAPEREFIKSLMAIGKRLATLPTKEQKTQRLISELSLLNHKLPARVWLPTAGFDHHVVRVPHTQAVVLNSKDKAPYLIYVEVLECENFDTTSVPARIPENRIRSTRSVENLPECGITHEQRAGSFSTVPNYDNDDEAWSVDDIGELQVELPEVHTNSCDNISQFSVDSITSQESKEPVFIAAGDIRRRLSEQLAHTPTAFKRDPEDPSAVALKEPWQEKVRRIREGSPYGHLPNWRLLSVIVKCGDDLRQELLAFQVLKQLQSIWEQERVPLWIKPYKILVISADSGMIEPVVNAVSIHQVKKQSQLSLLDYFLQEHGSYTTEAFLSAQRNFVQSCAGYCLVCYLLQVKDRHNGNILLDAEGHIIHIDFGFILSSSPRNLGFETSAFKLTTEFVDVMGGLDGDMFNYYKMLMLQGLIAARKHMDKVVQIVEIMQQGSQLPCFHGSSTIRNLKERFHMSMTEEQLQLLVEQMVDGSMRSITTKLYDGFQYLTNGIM

| SMILES | inhibition |
| --- | --- |
| O=C(O[C@H]1CN[C@H](C#Cc2cc3ncnc(Nc4ccc5c(cnn5Cc5ccccc5)c4)c3s2)C1)N1CCOCC1 | 2.11% |
| Cn1c(-c2nonc2N)nc2cnccc21 | -3.7% |
| Nc1ncnc2occ(-c3ccc(NC(=O)Nc4cc(C(F)(F)F)ccc4F)cc3)c12 | 10.9% and 7.67% |
| O=C(Nc1n[nH]c2nnc(-c3cccnc3)cc12)C1CC1 | 3.04% |
| COc1ccc2ncn(-c3cc(O[C@H](C)c4ccccc4C(F)(F)F)c(C(N)=O)s3)c2c1 | 1.85% |
| CCOc1ccc2c(-c3ccnc(Nc4cc(OC)cc(C(F)(F)F)c4)n3)cnn2n1 | -4.92% |
| c1ccc(-c2n[nH]cc2-c2ccnc(-c3ccc(OCCn4ccnc4)cc3)c2)nc1 | 7.03% |
| CCN1CCC(C(=O)Nc2n[nH]c3nnc(-c4cccc(F)c4F)cc23)CC1 | -1.04% |
| Nc1nonc1-c1nc2cnccc2n1C1CC1 | -6.41% and 0.29% |
| O=C1Nc2ccccc2/C1=C1\CCc2cc(O)ccc21 | -0.12% |
| NC(=O)c1ccc2c(-c3ccnc(NCCCO)n3)c(-c3ccc(F)cc3)nn2c1 | 3.6% |
| NS(=O)(=O)c1ccc(N/N=C2\C(=O)Nc3cccc(CCc4ccncc4)c32)cc1 | 1.01% |
| FC(F)(F)CNc1nccc(-c2cnn3ncccc23)n1 | 5.22% |
| COc1ccc(-c2nn3ncccc3c2-c2ccnc(Nc3ccc(F)c(F)c3)n2)cc1 | -6.41% |
| c1cnn2ncc(-c3ccnc(NCCCN4CCOCC4)n3)c2c1 | 9.05% |
| COc1cc(Nc2ncc(-c3ccccc3)o2)cc(OC)c1 | 3.11% |

| SMILES | inhibition |
| --- | --- |
| CCS(=O)(=O)c1ccc(OC)c(Nc2ncc(-c3cccc(C(C)=O)c3)o2)c1 | -1.58% |
| COC(=O)Nc1nc2ccc(Oc3ccc(NC(=O)Nc4cc(C(F)(F)F)ccc4F)cc3)cc2s1 | -0.16% |
| COc1ccc(Nc2ncc(-c3ccccc3)o2)cc1OC | 4.24% |
| NS(=O)(=O)c1cccc(N/C=C2\C(=O)Nc3ccccc32)c1 | 2.07% |
| COc1cc(N2CCN(C(C)C)CC2)ccc1Nc1nc(Nc2cccc3ncccc23)c2cc[nH]c2n1 | -2.85% |
| COc1cc(N2CCN(C(C)C)CC2)ccc1Nc1nc(Nc2cccc(F)c2C(=O)O)c2cc[nH]c2n1 | 0.72% |
| CN1CCC(C(=O)Nc2n[nH]c3nc(-c4ccc(O)cc4)c(Br)cc23)CC1 | -0.62% and 1.07% |
| O=C(O[C@H]1CN[C@H](C#Cc2cc3ncnc(Nc4ccc(OCc5cccc(F)c5)c(Cl)c4)c3s2)C1)N1CCOCC1 | 1.44% |
| CN(C)CCNC(=O)Nc1ccc(N(C)c2ccnc(Nc3ccc(CS(C)(=O)=O)cc3)n2)cc1 | 15.7% |
| NS(=O)(=O)c1ccc(N/N=C2\C(=O)Nc3ccc(C(=O)NCc4ccncc4)cc32)cc1 | -0.17% |
| Fc1ccc(Nc2nccc(-c3c(-c4ccc(C(F)(F)F)cc4)nn4ncccc34)n2)cc1F | -1.62% |
| CC1(C)CC(n2cnc(-c3ccc(F)cc3)c2-c2ccnc(N)n2)CC(C)(C)N1 | -1.54% |
| Cc1c2ccc(N(C)c3ccnc(Nc4cccc(S(N)(=O)=O)c4)n3)cc2nn1C | 1.94% |
| CN1CCC(n2cnc(-c3ccc(F)cc3)c2-c2ccnc(NCCO)n2)CC1 | 4.51% |
| CS(=O)(=O)CCNCc1ccc(-c2ccc3ncnc(Nc4ccc(OCc5ccccc5)cc4)c3c2)o1 | 0.45% |

The compounds below were run against Sphingosine kinase 1 (Homo sapiens) (UniProt Q9NYA1). Conditions: at 0.1 µM.
Sphingosine kinase 1 (Homo sapiens), sequence (Q9NYA1 whole entry): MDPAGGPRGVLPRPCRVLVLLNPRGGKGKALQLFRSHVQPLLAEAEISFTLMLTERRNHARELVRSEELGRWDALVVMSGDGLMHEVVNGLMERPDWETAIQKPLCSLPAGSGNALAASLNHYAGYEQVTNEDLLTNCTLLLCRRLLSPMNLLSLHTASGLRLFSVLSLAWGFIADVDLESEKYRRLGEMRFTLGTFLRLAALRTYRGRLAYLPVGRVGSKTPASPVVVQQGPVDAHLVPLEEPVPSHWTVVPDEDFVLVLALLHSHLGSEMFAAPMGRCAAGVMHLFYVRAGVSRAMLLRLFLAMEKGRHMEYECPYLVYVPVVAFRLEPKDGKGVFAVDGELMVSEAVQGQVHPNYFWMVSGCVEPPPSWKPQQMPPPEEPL

| SMILES | inhibition |
| --- | --- |
| O=C(O[C@H]1CN[C@H](C#Cc2cc3ncnc(Nc4ccc5c(cnn5Cc5ccccc5)c4)c3s2)C1)N1CCOCC1 | 2.86% |
| Cn1c(-c2nonc2N)nc2cnccc21 | -0.45% |
| Nc1ncnc2occ(-c3ccc(NC(=O)Nc4cc(C(F)(F)F)ccc4F)cc3)c12 | 3.31% and 0.73% |
| O=C(Nc1n[nH]c2nnc(-c3cccnc3)cc12)C1CC1 | 1.36% |
| COc1ccc2ncn(-c3cc(O[C@H](C)c4ccccc4C(F)(F)F)c(C(N)=O)s3)c2c1 | -1.01% |
| CCOc1ccc2c(-c3ccnc(Nc4cc(OC)cc(C(F)(F)F)c4)n3)cnn2n1 | -3.8% |
| c1ccc(-c2n[nH]cc2-c2ccnc(-c3ccc(OCCn4ccnc4)cc3)c2)nc1 | 2.34% |
| CCN1CCC(C(=O)Nc2n[nH]c3nnc(-c4cccc(F)c4F)cc23)CC1 | 0.46% |
| Nc1nonc1-c1nc2cnccc2n1C1CC1 | -1.72% and 0.56% |
| O=C1Nc2ccccc2/C1=C1\CCc2cc(O)ccc21 | 1.98% |
| NC(=O)c1ccc2c(-c3ccnc(NCCCO)n3)c(-c3ccc(F)cc3)nn2c1 | -2.85% |
| NS(=O)(=O)c1ccc(N/N=C2\C(=O)Nc3cccc(CCc4ccncc4)c32)cc1 | 1.36% |
| FC(F)(F)CNc1nccc(-c2cnn3ncccc23)n1 | -2.3% |
| COc1ccc(-c2nn3ncccc3c2-c2ccnc(Nc3ccc(F)c(F)c3)n2)cc1 | -0.41% |
| c1cnn2ncc(-c3ccnc(NCCCN4CCOCC4)n3)c2c1 | -6.03% |
| COc1cc(Nc2ncc(-c3ccccc3)o2)cc(OC)c1 | 2.1% |

| SMILES | inhibition |
| --- | --- |
| CCS(=O)(=O)c1ccc(OC)c(Nc2ncc(-c3cccc(C(C)=O)c3)o2)c1 | 13.1% |
| COC(=O)Nc1nc2ccc(Oc3ccc(NC(=O)Nc4cc(C(F)(F)F)ccc4F)cc3)cc2s1 | -0.71% |
| COc1ccc(Nc2ncc(-c3ccccc3)o2)cc1OC | -0.27% |
| NS(=O)(=O)c1cccc(N/C=C2\C(=O)Nc3ccccc32)c1 | 7.2% |
| COc1cc(N2CCN(C(C)C)CC2)ccc1Nc1nc(Nc2cccc3ncccc23)c2cc[nH]c2n1 | 0% |
| COc1cc(N2CCN(C(C)C)CC2)ccc1Nc1nc(Nc2cccc(F)c2C(=O)O)c2cc[nH]c2n1 | -1.3% |
| CN1CCC(C(=O)Nc2n[nH]c3nc(-c4ccc(O)cc4)c(Br)cc23)CC1 | 1.72% and 4.51% |
| O=C(O[C@H]1CN[C@H](C#Cc2cc3ncnc(Nc4ccc(OCc5cccc(F)c5)c(Cl)c4)c3s2)C1)N1CCOCC1 | 0.99% |
| CN(C)CCNC(=O)Nc1ccc(N(C)c2ccnc(Nc3ccc(CS(C)(=O)=O)cc3)n2)cc1 | 0.26% |
| NS(=O)(=O)c1ccc(N/N=C2\C(=O)Nc3ccc(C(=O)NCc4ccncc4)cc32)cc1 | -0.37% |
| Fc1ccc(Nc2nccc(-c3c(-c4ccc(C(F)(F)F)cc4)nn4ncccc34)n2)cc1F | 0.46% |
| CC1(C)CC(n2cnc(-c3ccc(F)cc3)c2-c2ccnc(N)n2)CC(C)(C)N1 | 1.98% |
| Cc1c2ccc(N(C)c3ccnc(Nc4cccc(S(N)(=O)=O)c4)n3)cc2nn1C | 1.12% |
| CN1CCC(n2cnc(-c3ccc(F)cc3)c2-c2ccnc(NCCO)n2)CC1 | 9.04% |
| CS(=O)(=O)CCNCc1ccc(-c2ccc3ncnc(Nc4ccc(OCc5ccccc5)cc4)c3c2)o1 | -0.6% |
